# Assay results as given in PubChem BioAssay (NCI).
# About 83,000 compounds went through this panel and 20% of them were active in at least one assay; those are over-represented in the sample as a whole.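 Plates (96-well) were seeded with cells, treated with compound at one concentration, and incubated for 48 hours before percent growth was determined.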 A number with no mark means an inactive call. Activity calls are given as the source filed them.
# Tested on: T-47D breast
# Experiment: NCI-60 one-dose screen, 48 h (100 = growth as untreated, 0 = no growth, -100 = all killed)
# Details: 10 µM unless noted
# Experimental: Growth inhibition of the T-47D human tumor cell line is measured as a screen for anti-cancer activity. Cells are grown in 96 well plates and exposed to the test compound for 48 hours. Compounds are tested at a single concentration, which is 10^-5 M for most compounds. The reported endpoint is percent growth (GI% or GIPRCNT), where numbers from 0 - 100% represent growth inhibition, and numbers from -100% - 0 represent cell death. For example, a value of 40 represents 60% growth inhibition. A value of 0 means no net growth occurred over the course of the experiment. A value of -40 indicates 40% of cells at the beginning of the experiment died by the end of the experiment. A value of -100 means all cells are dead at the end of the experiment.
# NCI-60 Human Tumor Cell Lines Screen was performed using the standard one-dose NCI protocol, which is described in more detail at https://dtp.cancer.gov/discovery_development/nci-60/default.htm.
# Compounds with GIPRCNT values below 10 were considered active. Activity score was based on GIPRCNT using the following formula: […]
# Score is 0 for GIPRCNT values of 100 or above, 50 for GIPRCNT values of 0, and 100 for GIPRCNT values of -100.
row,Structure (SMILES),growth
1,O=C(CCCCC(=O)N/N=C\c1ccccc1O)N/N=C\c1ccccc1O,35.5%
2,O=C(O)c1c(=O)cccc2ssc12,-43% (active)
3,COc1cc2c(cc1O)CC[C@@H]1[C@@H]2CC[C@]2(C)[C@@H](OCCN(C)C)CC[C@@H]12,58.3%
4,CC[C@@H](C(=O)[C@@H](C)[C@@H](O)[C@H](C)[C@@H]1O[C@@H]([C@@H](CC)C(=O)O)CC[C@@H]1C)[C@H]1OC2(C=C[C@@H](O)[C@]3(CC[C@@](C)([C@H]4CC[C@](O)(CC)[C@H](C)O4)O3)O2)[C@H](C)C[C@@H]1C (stereo not given in full),27.2%
5,O=C(COc1cccc(/C=C2\COc3ccccc3C2=O)c1)Nc1nccs1,54.7%
6,O=C1NC(=O)C(c2ccc(Cl)cc2Cl)N1 (stereo not given),111%
7,Cc1cc(C)nc(SC2=C(Nc3ccc(O)cc3)C(=O)N(Cc3ccccc3)C2=O)n1,45% [40 µM]
8,CCc1c(Nc2ccccc2C)nc(N)[nH]c1=O,114%
9,O=C(Nc1ccccc1Cl)c1ccc(NC2=C(Cl)C(=O)N(C3CCCCC3)C2=O)cc1,38.7% [30 µM]
10,CN(C)CCN1C(=O)c2cccc3c(N)ccc(c23)C1=O,-2.59% (active)
11,Cc1ccccc1COc1ccc(-c2ccnn2-c2ccc(Cl)cc2)cc1,65.4%
12,CN1CCN=C1c1ccc(NC(=O)c2ccc(C(=O)Nc3ccc(C4=NCCN4C)cc3)cc2)cc1,86.7%
13,COC(=O)c1cccc(NC(=O)c2ccc(-c3cccc(N)c3)o2)c1,88.1%
14,CC(=O)Oc1ccc(Cl)cc1CN(C(C)=O)C1CCCCC1,104%
15,COc1cc(-c2nc3cc(Cl)c(Cl)cc3[nH]2)ccc1OCC(=O)N=Nc1c(O)[nH]c2ccccc12,-63.4% (active)
16,Nc1n[nH]c2cc(F)c([C@@H]3Nc4ccc5[nH]ncc5c4[C@H]4C5CCC(C5)[C@@H]34)cc12 (stereo not given in full),97.6%
17,CC1C(/C=N/Nc2ccccc2)C(C#N)(C#N)C1(C#N)C#N (stereo not given),79.3%
18,CSc1nc(-c2cccc(NC(=O)CCl)c2)c(C#N)c(=O)n1C,34.5%
19,CCn1c(Cc2ccccc2Nc2c(Cl)cccc2Cl)nnc1SCC(=O)NN1C(=O)/C(=C/c2cc(OC)c(O)c(OC)c2)SC1=S,24.4%
20,C=CC(=O)Nc1cccc(-c2nc(SC)nc(Nc3ccccc3OC)c2C#N)c1,3.01% (active)

row,Structure (SMILES),growth
1,COc1cc2c(cc1O)CC[C@@H]1[C@@H]2CC[C@]2(C)[C@@H](NCCN(C)C)CC[C@@H]12,-64.5% (active)
2,CCOc1nc(-c2ccccc2)cc2c(O)c(C(=O)N/N=C/c3ccc(O)cc3O)[nH]c(=O)c12,34.3%
3,CN(C)c1ccc(N=Nc2ccccn2)c(O)c1,31.4%
4,OC(COc1cccc2ccccc12)CN1CCN(c2ccccc2Cl)CC1 (stereo not given),74.5%
5,C#Cc1cccc(NC(=O)c2ccccc2NC(=O)C=C)c1,76.6% [8.25 µM]
6,FC(F)(F)Oc1ccc2nc3nc4ccc[nH]c4cc3c2c1,41.3%
7,O=S(=O)(Nc1ccc(OC(F)F)cc1)c1ccc(-c2cnc(C3CC3)o2)cc1,48.3%
8,CCn1c(O)c(/C=N/NC(=O)C(C)c2ccc(CC(C)C)cc2)sc1=S (stereo not given),38%
9,Cc1cc(C)nc(SC2=C(Nc3cccc(Cl)c3)C(=O)N(Cc3ccccc3)C2=O)n1,22.2% [30 µM]
10,C#CCOc1ccc2ncnc(Nc3cccc(CNC(=O)CCl)c3)c2c1,29.6% [8.25 µM]
11,COc1ccc(-c2cc(NC(=O)Nc3ccc4ncsc4c3)no2)cc1,86.6%
12,CC(=O)c1cc2c(N)c(C(=O)Nc3cccc4ccccc34)sc2nc1C,42.7%
13,CCOc1ccc(C(C)=O)cc1NC(=O)c1cccc(-c2nnn(CC)n2)c1,29.6%
14,COc1cccc(/C=C2\SC(=Nc3ccc(NC(C)=O)cc3)NC2=O)c1OC,89.2%
15,N#Cc1nnn(-c2ccc(S(N)(=O)=O)cc2)c1NCC(=O)c1ccccc1,95.4%
16,O=S(=O)(Nc1ccc(Cl)c(F)c1)c1ccc(-c2cnc(C3CC3)o2)cc1,27.8%
17,CC1=CC(=NN=c2cc(C)n([O-])c(C)c2)C=C(C)[N+]1=O,43.9%
18,COc1cc(-c2nc3ccccc3[nH]2)ccc1OCC(=O)N=Nc1c(O)[nH]c2ccc(Cl)cc12,-52% (active)
19,NC(=NCCCC1(c2ccccc2)CCCC1)Nc1ccc(Cl)cc1,3.02% (active)
20,NC(=NC1C2CC3CC(C2)CC1C3)Nc1ccc(I)cc1 (stereo not given),2.31% (active)
